Measurements reported in the supplement of paper PMC6555819.

Tested on: VDR:RXRa (NR concentration 270 nM, RXRa partner concentration 90 nM)
Assay: PBM binding z-score (relative to random genomic background probes); higher = stronger binding; sequences stand for … in GC…GCGATTGACAGCGTAGAATGAAGG
Description: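 Protein-binding microarray (Agilent 4x180K custom design, double-stranded 60-nt probes: 5' GC cap, 34-nt variable region, 24-nt constant primer region; full probe sequence given). Purified or IVT nuclear receptor:RXRα heterodimers (3:1 NR:RXRα, mostly 270:90 nM) or homodimers were incubated for 1 h in PBS with 2% milk and no ligand, then detected with Alexa488 antibodies. Fluorescence from o1-orientation probes (~5 replicates averaged) was converted to z-scores against 500 random hg19 background probes. Variable regions are seed direct-repeat (DR0–DR5) sites, all their single-nucleotide variants and half-site ablations.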

Sequence | PBM binding z-score
AGAAAGAGGGCAATGAGTTGATAGCACGGGTGGC | 5.59
CCACCAAGGTGAACAAGGTCGTTGATTACTATTC | 6.23
CCTATTAGTTGACCATCAGGGCAACCGAAGCTCG | 0.508
CCTACTGCGCCAAAAAGGTCATTGATGCCGATAA | 4.94
GATACAGGGTAAGCTAGAGGCCAGAGTATGGAAA | -0.409
TCTAGCAGGCCAGAGGGTCACCCAAGAGGTACGG | 1.71
CCTAGCAGGCCATTCTGGGTCACTCAAGGCTTGA | 1.04
CGTCAAAGTTCAAGGTAACGTTACAGAAAGCAGC | 3.97
ACTAGTTTGTCAGCTGAGGTCACACACAATTCGG | 4.34
CGAAATAGGTCATTGACAGGACAGTGAATAGTAA | 3.26
GCTAGTTGGTCAGTAAAAGGTCACACGCCGGTCG | 3.87
CGTCCAAGGTCAAGGTCAGTCAAAGAGACTCGAA | 4.84
CCTACTGGGCCAAAGGGCATTGATTCCAATGCTC | 0.0732
GGAACGAGGGGAAGTTGATAGCAGAGTTTGATGG | -0.234
ACTAGCAGGCCAAGTTTGGTTCACTCAAACAAAG | 0.34
TGAATGAGGTTAAAGATTAGGGAACGTGGCGTCG | 1.44
GGAACGAGGGCTTTCGAGTTGATAGCATGGCGAT | -0.0757
ACTATTAGTTGAGACGAGGGCGACCGATAGGTTG | 0.133
CTCGAAAGGTCGTGCTCCGGTGAGTATACCAAAC | 3.48
ATATGTAGATTATCGGGTCATTCAGTTTGCGCAT | 4.87

Sequence | PBM binding z-score
AGAATGAGGTTATACGTAGATCTGGGAAGAAAGT | 1.07
GCGACTGGGGCATCAGCAGGTTACTATAACTTAA | 0.0645
CCTTACGGGTCACGAGGTTATAGTACGACGAGCG | 5.35
AATAGAGGGTCACTAGGCCAGAGTAGGTACGAAT | 2.75
AGAATGAAGTTACCAAAGATCAGGGAAACGCTTG | -0.38
GCTAGTTGGTCAGTAAAAGGTCACTCACCGGTCG | 3.51
CGTCCAAGGACAGCAGGTCAGTGAAAGCGACGTG | -0.0699
CCTTACGGGTCACTCCAGTTTATAGCATCGGAGT | 5.1
CCGACTGGGGCAGAAAGGTTACCTTACCATCCGG | 0.875
CATACAGGGTCAGCTAGGCCTGAGTAGGGACGGC | 2.61
GCCACTGGGGCAAAGCAGGTTACCATAAGGTTGG | -0.0502
CCTACGGGGCCAAAAAGGTCATTGATGCCGATAA | 5.88
CCAGAAAGGTGAGAAGGTAACTCAGCCTCGATTA | 0.43
CAAACTAGGTCAAAGGTCAAAGTCGAGCCAACCA | 6.72
GCGACTGTGGCATCAGCAGGTTACCATAACTTAA | -0.319
GCTATTAGTTGAAAGGGGAACCGAATGATTCTCG | -0.142
AGCCAAAGTTCAGGACGAGGTAACGTAAAGCACG | 2.71
GCGACTGGGGCAGCAGCAGGTTACCATAACTTAA | -0.465
TCCTATAGGTAAAGGTGAAAGTCGAACGATATGA | 0.86
CCTAGTTGGTCAAGGTCGCACACGCTATAGGTAC | 1.75
